Results taken from PubChem BioAssay (NCI).
Compounds without any hit were thinned out: in the full panel of roughly 79,000, 15% have a hit. Unmarked numbers belong to inactive results. Active and inactive are the calls of the source. Rule as the data show it: active = growth inhibition above about 70%; inactive = the rest.

Assay: NCI Yeast Anticancer Drug Screen. Data for the mlh1 strain (AID 171);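 also: 0% = growth of vehicle-treated control cultures of the same strain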
Settings: S. cerevisiae mlh1 strain growth inhibition, active compounds read high
Experimental: Growth inhibition of yeast strains with defined genetic alterations is measured as a screen for potential anti-cancer activity. Selected strains with alterations in DNA damage repair or cell cycle control were exposed to compounds and growth inhibition was measured relative to vehicle treated controls. The strain used in this assay is mlh1

SMILES	growth inhibition (at 1.2 µM)	growth inhibition (at 3.7 µM)	growth inhibition (at 11.0 µM)	growth inhibition (at 33.0 µM)	growth inhibition (at 100.0 µM)
O=C1C=CC(=Nc2ccc3c(c2)Cc2cc(NC(=O)C(F)(F)F)ccc2-3)O1	3%	9%	22%	39%	98% (active)
CCCCCCCCCCC(=O)Cl	14%	7%	5%	2%	82% (active)
O=C1C=CC(=O)N1c1ccc2c(c1)Cc1cc(NC(=O)C(F)(F)F)ccc1-2	16%	32%	54%	73% (active)	85% (active)
COC1C=COC2(C)Oc3c(C)c(O)c4c(c3C2=O)/C(=N/C2CCC(O)OC2C)C=C(NC(=O)/C(C)=C\C(=O)C2CC2C(O)C(C)C(O)C(C)C(OC(C)=O)C1C)C4=O (stereo not given)	3%	1%	-1%	28%	73% (active)
O=S(=O)(CCCl)c1ccccc1Cl	-10%	-1%	27%	90% (active)	97% (active)
CN(C)CCn1c2c3ccccc3ccc2c2oc(=O)c3ccccc3c21	-10%	-6%	42%	95% (active)	92% (active)
O=C(Nc1ccccc1)OCCc1ccc(Cl)c(Cl)c1	-3%	2%	22%	46%	46%
COc1ccc(O)c(/C=N\Nc2ccccc2)c1	-13%	-8%	-7%	-2%	74% (active)
